Screening data (PubChem BioAssay)
MCF10A rerep = DNA re-replication induction in MCF 10a cells. MCF 10A DNA re-replication, Hoechst nuclear intensity, 48 h. Potency, µM (top dose mostly 46.1 µM), most hits filed as activators. actives 2.9% (n = 350,000); also: nearly all actives have a fitted effect of over 50% in size
KB-3-1 tox = kills parental KB-3-1 adenocarcinoma cells; KB-3-1 viability, CellTiter-Glo ATP luminescence, 72 h; Potency, µM (doses to about 46.1 µM), most hits filed as cytotoxic; actives 1.4% (n = 400,000); AID 1347075; also: nearly all actives have a fitted effect of over 60% in size
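Screening of KB-3-1 cells (DMEM, 10% FBS, phenol-red free) ran from lowest to highest compound concentration; after 72 h at 37 °C viability was read luminescently and curves fitted.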
KB-V1 cytotox = kills drug-selected multidrug resistant KB-V1 cells. actives 3.4% (n = 400,000). AID 1347076. KB-V1 MDR cells viability, CellTiter-Glo, 72 h. Potency, µM (doses to about 46.1 µM), usual class: cytotoxic; also: nearly all actives have a fitted effect of over 60% in size
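Compound-treated KB-V1 multidrug-resistant cells, 72 h, 37 degrees C; viability by CellTiter-Glo. Fitted qHTS curves give the values.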
HT1080-NT tox = kills 2HG-producing HT-1080-NT fibrosarcoma cells. Potency, µM (doses to about 46.1 µM), usual class: cytotoxic. HT-1080-NT fibrosarcoma viability, CellTiter-Glo ATP luminescence, 48 h. actives 1.6% (n = 360,000). AID 686970;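 also: NT is the 2HG producing partner of a matched IDH1 knockdown line; nearly all actives have a fitted effect of over 55% in size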
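Fibrosarcoma NT cells, 750 per well in 5% FBS RPMI, were exposed to compound for 48 hours. Viability: CellTiter-Glo luminescence.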
SW480 rerep = induces DNA re-replication in SW480 colon adenocarcinoma cells; actives 1.8% (n = 340,000); SW480 DNA re-replication, Hoechst DNA content imaging, 48 h; AID 624297; Potency, µM (series often up to 46.1 µM), most hits filed as activators; also: nearly all actives have a fitted effect of over 55% in size
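Quantitative HTS format with DMSO vehicle controls; 48 hr drug incubation at 37 C, then 40 min Hoechst staining and scanning imager measurement at 405 nm excitation.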
HT1080 IDH1KD tx = HT-1080 IDH1 knockdown cell toxicity (counter line); HT-1080 IDH1 knockdown viability, ATP luminescence, 48 h; Potency, µM (highest dose often 46.1 µM), most hits filed as cytotoxic; actives 2% (n = 360,000)
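After a 2 h attachment period, IDH1KD HT-1080 cells took pin-transferred compound for 48 h at 37 °C; ATP-based luminescence after 10 min room-temperature reagent incubation reported viability.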
A number is an active result. Shown are actives, neighbours in structure and some others; about 7.9% of the full set was active somewhere. Calls follow the shape of the dose curve; as a rule, active = well fitted curve in the direction sought with a large enough effect; inconclusive = small, poorly fitted or top-dose-only effect, or another doubt; inactive = no such curve, though single readings can be large; an effect the other way counts as inactive or inconclusive.

How did O=C(c1ccco1)N1CCC2CC1c1c(Cl)cccc12 (centres undefined) do in these assays?
KB-3-1 tox: inactive; KB-V1 cytotox: inactive; HT1080-NT tox: inactive; HT1080 IDH1KD tx: inactive

What do the screens show for `CCc1nn(C(C)C(=O)N2CCN(Cc3ccccc3)CC2)c(=O)c2cc3occc3n12` (centres undefined)?
MCF10A rerep: inactive; KB-3-1 tox: inactive; KB-V1 cytotox: inactive; HT1080-NT tox: inactive; SW480 rerep: inactive; HT1080 IDH1KD tx: inactive

Results for O=C(NC1CC(=O)N(c2cccc(F)c2)C1)C(=O)c1c[nH]c2ccccc12 (centres undefined) ?
MCF10A rerep: inactive; KB-3-1 tox: inactive; KB-V1 cytotox: inactive; HT1080-NT tox: inactive; SW480 rerep: inactive; HT1080 IDH1KD tx: inactive

Results for Cn1cccc1C(=O)OCC(=O)Nc1sccc1C#N ?
MCF10A rerep: inactive; KB-3-1 tox: inconclusive; KB-V1 cytotox: 16µM; HT1080-NT tox: inactive; SW480 rerep: inactive; HT1080 IDH1KD tx: inactive

What do the screens show for `O=C(NCc1nc(-c2ccc(C(F)(F)F)cc2)no1)Nc1ccc(OC(F)(F)F)cc1`?
MCF10A rerep: inconclusive; KB-3-1 tox: inconclusive; KB-V1 cytotox: inconclusive; HT1080-NT tox: 26µM; SW480 rerep: inconclusive; HT1080 IDH1KD tx: inconclusive

Results for C/C(=N\NC(=O)c1c([N+](=O)[O-])c(C)nn1C)c1ccc(NC(=O)C2CCCC2)cc1 ?
MCF10A rerep: 0.41µM; KB-3-1 tox: 0.46µM; KB-V1 cytotox: 6.5µM; HT1080-NT tox: 0.46µM; SW480 rerep: 5.8µM; HT1080 IDH1KD tx: 0.33µM

How did Cc1ccc(OCC(=O)OCC(=O)N2c3ccccc3CC2C)cc1C (centres undefined) do in these assays?
MCF10A rerep: inactive; KB-3-1 tox: inactive; KB-V1 cytotox: inactive; HT1080-NT tox: inactive; SW480 rerep: inactive; HT1080 IDH1KD tx: inactive

Results for CN(C(=O)COC(=O)c1ccccc1NCCO)C1CCS(=O)(=O)C1 (centres undefined) ?
MCF10A rerep: inactive; KB-3-1 tox: inactive; KB-V1 cytotox: inactive; HT1080-NT tox: inactive; SW480 rerep: inactive; HT1080 IDH1KD tx: inactive

What do the screens show for `CCn1c(=O)cc(SCC(=O)Nc2ccc3c(c2)OCCO3)c2ccccc21`?
MCF10A rerep: inactive; KB-3-1 tox: inactive; KB-V1 cytotox: 16.4µM; HT1080-NT tox: inactive; SW480 rerep: inactive; HT1080 IDH1KD tx: inactive

How did C[C@H]1CN([C@@H](C)CO)C(=O)c2cc(NC(=O)Cc3ccccc3)ccc2O[C@H]1CN(C)Cc1ccccc1 do in these assays?
MCF10A rerep: inactive; KB-3-1 tox: inactive; KB-V1 cytotox: inactive; HT1080-NT tox: inactive; SW480 rerep: inactive; HT1080 IDH1KD tx: inactive

Results for CC1=C(C(=O)OCc2ccccc2)C(c2cccc([N+](=O)[O-])c2)NC(=O)N1 (centres undefined) ?
MCF10A rerep: inactive; KB-3-1 tox: inactive; KB-V1 cytotox: inactive; HT1080-NT tox: inactive; SW480 rerep: inactive; HT1080 IDH1KD tx: inactive

How did CC(=O)N1N=C(c2ccco2)CC1c1ccco1 (centres undefined) do in these assays?
MCF10A rerep: inactive; KB-3-1 tox: inactive; KB-V1 cytotox: inactive; HT1080-NT tox: inactive; SW480 rerep: inactive; HT1080 IDH1KD tx: inactive

What do the screens show for `CCCCCc1cc[n+](CC(=O)c2ccccc2)cc1`?
KB-3-1 tox: inactive; KB-V1 cytotox: inactive

Results for Cc1cc(NC(=O)C(C)SCC(=O)OCC(=O)N(C)c2ccccc2)no1 (centres undefined) ?
MCF10A rerep: inactive; KB-3-1 tox: inactive; KB-V1 cytotox: inactive; HT1080-NT tox: inactive; SW480 rerep: inactive; HT1080 IDH1KD tx: inactive

What do the screens show for `O=S(=O)(NC1CCCCC1N1CCCCC1)c1ccccc1` (centres undefined)?
MCF10A rerep: inactive; KB-3-1 tox: inactive; KB-V1 cytotox: inactive; HT1080-NT tox: inactive; SW480 rerep: inactive; HT1080 IDH1KD tx: inactive

Results for CCOc1ccc(CN(C)C(=O)[C@H](Cc2ccccc2)NC(=O)OCc2ccccc2)cc1OC ?
MCF10A rerep: inconclusive; KB-3-1 tox: inconclusive; KB-V1 cytotox: 10.3µM; HT1080-NT tox: inactive; SW480 rerep: inactive; HT1080 IDH1KD tx: inactive

How did O=C(NCc1ccccc1)C(C1CC1)n1c(Cc2cc(F)cc(F)c2)nc2ccccc21 (centres undefined) do in these assays?
KB-3-1 tox: inactive; KB-V1 cytotox: inconclusive; HT1080-NT tox: inactive; HT1080 IDH1KD tx: inactive
